Data from the supplement of paper PMC9950053.
Counter-ions that a name gives are not always drawn.

system: Danio rerio larvae (5 dpf); experiment: excitability (activity period 17 minus period 16, 1-s interval sound) minus DMSO control (percentage points); higher = more acoustic excitability than DMSO larvae; conditions: 10 µM; exposure time: 3 h pre-incubation + 3 h imaging
Procedure: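 Wild-type 5 dpf zebrafish larvae (n=48 per drug, 96-well plates, 28.5 °C) were exposed to Tocris FDA-approved library compounds at 10 µM (0.1% DMSO) for 3 h before and 3 h during imaging. Images were taken every 6 s during visual (moving coloured lines) and acoustic stimuli, and larvae were tracked with the DeepLabCut-based Z-LaP Tracker. Each behavioural measure is the treated-group mean minus the DMSO vehicle control mean (n=844), in percentage points. This mapping covers compounds with 4-character plate codes.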

Row | Structure (SMILES) | excitability
1 | CCOC(=O)c1ncn2c1CN(C)C(=O)c1cc(F)ccc1-2 [Flumazenil] | 2.65
2 | CC1CNc2c(cccc2S(=O)(=O)N[C@@H](CCCNC(=N)N)C(=O)N2CC[C@@H](C)C[C@@H]2C(=O)O)C1 (stereo not given in full) [Argatroban] | 0.775
3 | C=C1[C@H](CO)[C@@H](O)C[C@@H]1n1cnc2c(=O)[nH]c(N)nc21 [Entecavir] | -0.589
4 | CN(C)CCc1c[nH]c2ccc(Cn3cncn3)cc12 [Rizatriptan benzoate] | -0.877
5 | Cc1cc(C2CCCCC2)n(O)c(=O)c1 [Ciclopirox] | 5.61
6 | CC1(C)O[C@@H]2[C@@H](CO[C@@]3(COS(N)(=O)=O)OC(C)(C)O[C@@H]23)O1 [Topiramate] | 2
7 | CCCN(CCC)S(=O)(=O)c1ccc(C(=O)O)cc1 [Probenecid] | 5.41
8 | C[C@@H](O[C@H]1OCCN(Cc2n[nH]c(=O)[nH]2)[C@H]1c1ccc(F)cc1)c1cc(C(F)(F)F)cc(C(F)(F)F)c1 [Aprepitant] | 8.09
9 | CCOC(=O)C1=C(C)NC(C)=C(C(=O)OC)C1c1cccc(Cl)c1Cl (stereo not given) [Felodipine] | -10.3
10 | Cc1c(-c2ccc(O)cc2)n(Cc2ccc(OCCN3CCCCCC3)cc2)c2ccc(O)cc12 [Bazedoxifene acetate] | 15.4
11 | O=C1CCc2cc(OCCCCc3nnnn3C3CCCCC3)ccc2N1 [Cilostazol] | 9.2
12 | OCCOCCN1CCN(C2=Nc3ccccc3Sc3ccccc32)CC1 [Quetiapine hemifumarate] | 9.04
13 | Cc1ccc(O)c([C@H](CCN(C(C)C)C(C)C)c2ccccc2)c1 [Tolterodine L-tartrate] | 4.8
14 | CCCc1nc2c(C)cc(-c3nc4ccccc4n3C)cc2n1Cc1ccc(-c2ccccc2C(=O)O)cc1 [Telmisartan] | 15.1
15 | Nc1nc(Cl)nc2c1ncn2[C@@H]1O[C@H](CO)[C@@H](O)[C@@H]1F [Clofarabine] | 4.52
16 | NS(=O)(=O)Cc1noc2ccccc12 [Zonisamide] | 4.75
17 | CC(C)n1c(/C=C/C(O)CC(O)CC(=O)O)c(-c2ccc(F)cc2)c2ccccc21 (stereo not given) [Fluvastatin sodium] | 3.75
18 | Cc1nc(Nc2ncc(C(=O)Nc3c(C)cccc3Cl)s2)cc(N2CCN(CCO)CC2)n1 [Dasatinib] | 17.4
19 | COc1cc2nc(N3CCN(C(=O)c4ccco4)CC3)nc(N)c2cc1OC [Prazosin hydrochloride] | 16.4
20 | O=C(O)CCCc1ccccc1 [Sodium 4-Phenylbutyrate] | 2.71

Row | Structure (SMILES) | excitability
21 | COc1ccccc1OCCNCC(O)COc1cccc2[nH]c3ccccc3c12 (stereo not given) [Carvedilol] | 22.5
22 | CC(C)(C)NC(=O)[C@@H]1C[C@@H]2CCCC[C@@H]2CN1C[C@@H](O)[C@H](Cc1ccccc1)NC(=O)[C@H](CC(N)=O)NC(=O)c1ccc2ccccc2n1 [Saquinavir mesylate] | 7.09
23 | Nc1cccc2c1CN(C1CCC(=O)NC1=O)C2=O (stereo not given) [Lenalidomide] | -1.97
24 | COc1ccc(-c2ccc3cc(C(=O)O)ccc3c2)cc1C12CC3CC(CC(C3)C1)C2 [Adapalene] | 0.726
25 | CN(C)CC/C=C1/c2ccccc2COc2ccc(CC(=O)O)cc21 [Olopatadine hydrochloride] | 5.43
26 | CC(C)(C#N)c1cc(Cn2cncn2)cc(C(C)(C)C#N)c1 [Anastrozole] | 3.43
27 | Cc1nnc(C(C)C)n1C1C[C@H]2CC[C@@H](C1)N2CC[C@H](NC(=O)C1CCC(F)(F)CC1)c1ccccc1 (stereo in doubt) [Maraviroc] | 6.13
28 | Brc1c(NC2=NCCN2)ccc2nccnc12 | 6.71
29 | CO[C@H]1/C=C/O[C@@]2(C)Oc3c(C)c(O)c4c(O)c(c5c(nc6cc(C)ccn65)c4c3C2=O)NC(=O)/C(C)=C\C=C\[C@H](C)[C@H](O)[C@@H](C)[C@@H](O)[C@@H](C)[C@H](OC(C)=O)[C@@H]1C [Rifaximin] | 5.77
30 | CCCCCCCCc1ccc(CCC(N)(CO)CO)cc1 | 14.6
31 | CS(=O)(=O)CCNCc1ccc(-c2ccc3ncnc(Nc4ccc(OCc5cccc(F)c5)c(Cl)c4)c3c2)o1 [Lapatinib] | 15.5
32 | Nc1nc2[nH]cc(CCc3ccc(C(=O)N[C@@H](CCC(=O)O)C(=O)O)cc3)c2c(=O)[nH]1 [Pemetrexed] | 2.33
33 | Cc1ccsc1C(=CCCN1CCC[C@@H](C(=O)O)C1)c1sccc1C [Tiagabine hydrochloride] | -6.75
34 | COc1ccc(Cl)cc1C(=O)NCCc1ccc(S(=O)(=O)NC(=O)NC2CCCCC2)cc1 [Glibenclamide] | 2.33
35 | Cc1cccc(CN2CCN(C(c3ccccc3)c3ccc(Cl)cc3)CC2)c1 (stereo not given) [Meclizine dihydrochloride] | 8.17
36 | CC#C[C@]1(O)CC[C@H]2[C@@H]3CCC4=CC(=O)CCC4=C3[C@@H](c3ccc(N(C)C)cc3)C[C@@]21C [Mifepristone] | 5.63
37 | NC(=O)N1c2ccccc2C=Cc2ccccc21 [Carbamazepine] | 1.07
38 | COc1cc(Nc2c(C#N)cnc3cc(OCCCN4CCN(C)CC4)c(OC)cc23)c(Cl)cc1Cl [Bosutinib] | 7.41
39 | CCOc1nc2cccc(C(=O)O)c2n1Cc1ccc(-c2ccccc2-c2nnn[nH]2)cc1 [Candesartan] | -3.55
40 | C[C@]12CC[C@@H]3c4ccc(O)cc4C[C@@H](CCCCCCCCC[S+]([O-])CCCC(F)(F)C(F)(F)F)[C@H]3[C@@H]1CC[C@@H]2O (stereo not given in full) | 3.06
